Unmarked numbers belong to inactive results. For some of these results: Results with a measured potency or affinity are listed apart. The source made the active and inactive calls. Unless noted, no rule for the calls is given here.

Test [1] is described as follows: antimalarial activity against Dd2 strain (AID 2302;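 active = growth inhibition above 50% at the single 2 µM test dose, taken to imply half-maximal potency below 2 µM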;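 also: 0% = DMSO untreated growth and 100% = chloroquine plus artemisinin killed control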). As to conditions: P. falciparum Dd2 in RBCs, LDH growth readout, 72 h; at 2 µM; stronger effect = higher value.
Test [2] is described as follows: HepG2 cytotoxicity, primary screen, cytotoxicity control for P. falciparum antimalarial project, cell-based, ATP luminescence (AID 2303;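 active = inhibition above 50%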;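 also: 0% = DMSO wells and 100% = digitonin-killed cells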). Conditions: HepG2 viability, 24-48 h, at 10 µM, stronger effect = higher value.
Test [3] addresses L-lactate dehydrogenase (Plasmodium falciparum (isolate CDC / Honduras)) (UniProt Q27743). The experiment in a line: PfLDH activity inhibition – cell lysate, 3D7 strain, counter-screen for P. falciparum growth inhibition project (AID 2304).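 Also: 0% = vehicle and 100% = reference inhibitor.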 Conditions: P. falciparum 3D7 crude extract, LDH APAD/NBT absorbance; at 2 µM; stronger effect = higher value.
Test [4] in a line: inhibition of 3D7 malaria parasite growth – strain 3D7 (AID 2306).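 Also: 0% = DMSO wells and 100% = chloroquine plus artemisinin control wells.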 Conditions: P. falciparum 3D7 erythrocytic growth, LDH absorbance, 72 h; at 2 µM; stronger effect = higher value.
The target in test [5] is Calcium-dependent protein kinase 1 (Plasmodium falciparum (isolate 3D7)) (UniProt P62344). Description: PfCDPK1 kinase inhibitors, biochemical, TCAMS library (AID 1159585; cut-off not given, nearly all actives have IC50 up to about 0.98 µM;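 also: inhibitors leave more ATP so luminescence rises with inhibition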). As to conditions: recombinant PfCDPK1, Kinase-Glo ATP depletion luminescence. In general terms: In Kinase-Glo more light means more ATP remaining.
The target of test [6] is Plasmodium falciparum protein kinase 6 (PK6, PF3D7_1337100) (UniProt Q8IDW1). The experiment in a line: PfPK6 kinase inhibitors, biochemical, TCAMS library (AID 1159586). Conditions: recombinant PfPK6, Kinase-Glo ATP depletion luminescence.
Test [7] concerns the target Protein kinase 7 (PK7), Plasmodium falciparum 3D7 (PF3D7_0213400) (UniProt Q7YTF7). Description: inhibition of Plasmodium PK7 catalytic activity – biochemical, TCAMS antimalarial set, Kinase-Glo luminescence (AID 1159587). Conditions: recombinant PfPK7, Kinase-Glo ATP depletion luminescence.
Test [8] has as its target Calcium-dependent protein kinase 4 (Plasmodium falciparum (isolate 3D7)) (UniProt Q8IBS5). Description: PfCDPK4 kinase inhibitors, biochemical, TCAMS library (AID 1159588; cut-off not given, nearly all actives have IC50 up to about 0.91 µM). Conditions: recombinant PfCDPK4, Kinase-Glo ATP depletion luminescence.

Calcium-dependent protein kinase 1 (Plasmodium falciparum (isolate 3D7)), sequence (P62344 whole entry, looked up): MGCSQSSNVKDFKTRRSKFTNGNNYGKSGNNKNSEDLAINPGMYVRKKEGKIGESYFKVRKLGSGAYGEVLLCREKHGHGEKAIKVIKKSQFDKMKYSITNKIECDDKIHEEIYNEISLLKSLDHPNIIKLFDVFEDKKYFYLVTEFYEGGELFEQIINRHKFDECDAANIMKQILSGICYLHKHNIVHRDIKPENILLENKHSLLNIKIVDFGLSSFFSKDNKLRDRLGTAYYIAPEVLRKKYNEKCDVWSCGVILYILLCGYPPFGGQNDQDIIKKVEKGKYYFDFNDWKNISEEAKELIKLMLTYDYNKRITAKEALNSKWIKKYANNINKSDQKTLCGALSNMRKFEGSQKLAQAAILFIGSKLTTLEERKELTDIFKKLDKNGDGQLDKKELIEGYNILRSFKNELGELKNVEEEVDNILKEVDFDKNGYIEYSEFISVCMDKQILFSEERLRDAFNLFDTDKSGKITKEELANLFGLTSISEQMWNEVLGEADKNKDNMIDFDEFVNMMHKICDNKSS
Plasmodium falciparum protein kinase 6 (PK6, PF3D7_1337100), sequence (Q8IDW1 1-305): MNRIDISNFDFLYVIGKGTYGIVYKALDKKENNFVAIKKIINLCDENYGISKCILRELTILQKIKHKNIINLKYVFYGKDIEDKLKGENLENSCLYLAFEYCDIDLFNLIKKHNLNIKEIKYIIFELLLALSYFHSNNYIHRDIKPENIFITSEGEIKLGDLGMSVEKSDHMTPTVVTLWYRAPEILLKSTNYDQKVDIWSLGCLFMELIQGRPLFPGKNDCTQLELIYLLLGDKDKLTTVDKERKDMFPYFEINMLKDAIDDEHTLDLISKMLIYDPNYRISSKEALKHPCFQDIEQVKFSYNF
Protein kinase 7 (PK7), Plasmodium falciparum 3D7 (PF3D7_0213400), sequence (Q7YTF7 1-343): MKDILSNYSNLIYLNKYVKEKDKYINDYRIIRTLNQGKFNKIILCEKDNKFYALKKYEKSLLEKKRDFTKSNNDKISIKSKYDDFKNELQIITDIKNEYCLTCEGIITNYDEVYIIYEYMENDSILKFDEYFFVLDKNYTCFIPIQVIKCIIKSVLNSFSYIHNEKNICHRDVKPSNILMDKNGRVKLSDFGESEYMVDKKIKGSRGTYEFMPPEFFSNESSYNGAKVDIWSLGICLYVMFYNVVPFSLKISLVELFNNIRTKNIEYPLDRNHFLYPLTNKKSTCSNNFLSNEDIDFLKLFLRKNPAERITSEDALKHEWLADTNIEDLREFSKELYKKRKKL
Calcium-dependent protein kinase 4 (Plasmodium falciparum (isolate 3D7)), sequence (Q8IBS5 whole entry, looked up): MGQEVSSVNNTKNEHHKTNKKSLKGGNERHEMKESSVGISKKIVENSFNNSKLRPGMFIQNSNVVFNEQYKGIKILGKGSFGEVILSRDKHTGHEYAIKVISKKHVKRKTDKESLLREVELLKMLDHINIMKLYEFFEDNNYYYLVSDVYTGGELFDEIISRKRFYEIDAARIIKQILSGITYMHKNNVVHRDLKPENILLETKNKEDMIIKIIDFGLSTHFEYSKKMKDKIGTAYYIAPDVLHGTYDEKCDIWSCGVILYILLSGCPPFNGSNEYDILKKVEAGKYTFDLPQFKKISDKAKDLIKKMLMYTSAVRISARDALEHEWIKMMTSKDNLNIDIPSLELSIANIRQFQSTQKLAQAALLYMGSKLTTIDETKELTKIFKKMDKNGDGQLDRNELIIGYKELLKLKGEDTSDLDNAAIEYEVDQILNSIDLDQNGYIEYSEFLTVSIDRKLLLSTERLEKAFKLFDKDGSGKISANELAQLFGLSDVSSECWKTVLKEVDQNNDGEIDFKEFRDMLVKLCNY
L-lactate dehydrogenase (Plasmodium falciparum (isolate CDC / Honduras)), sequence (Q27743 whole entry, looked up): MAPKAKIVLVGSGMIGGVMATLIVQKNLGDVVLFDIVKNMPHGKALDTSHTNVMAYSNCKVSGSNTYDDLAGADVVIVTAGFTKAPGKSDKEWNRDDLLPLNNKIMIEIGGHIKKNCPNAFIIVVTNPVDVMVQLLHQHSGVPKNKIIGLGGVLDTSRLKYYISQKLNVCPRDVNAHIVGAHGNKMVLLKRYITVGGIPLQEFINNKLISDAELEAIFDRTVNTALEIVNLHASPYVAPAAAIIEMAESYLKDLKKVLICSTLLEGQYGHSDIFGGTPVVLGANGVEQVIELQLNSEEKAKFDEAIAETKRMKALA

As for `Oc1cccc2ccc(Nc3ccccn3)nc12`, the growth inhibition in test [1] is 93% (active); in test [4], 99% (active). The inhibition in test [2] was 72% (active); in test [3], 3%. In addition, the result in test [5], in test [6], in test [7] and in test [8] was inactive.

Regarding `CN1CCC(NCc2ccc(-c3ccc(Cl)cc3)cc2)CC1`, the growth inhibition was 43% in test [1] and 99% (active) in test [4]. The inhibition in test [2] was 50% (active); in test [3], 6%. Also, the result in test [5], in test [6], in test [7] and in test [8] was inactive.

As to `CS(=O)(=O)c1ccc(CNCc2ccc(-c3ccc(-c4nc5ccc(C(F)(F)F)cc5[nH]4)s3)cc2)cc1`, the growth inhibition in test [1] was 98% (active); in test [4], 102% (active). In addition, the inhibition was 49% in test [2] and -5% in test [3]. Also, the outcome in test [5], in test [6], in test [7] and in test [8] was inactive.

As for `COc1cc([N+](=O)[O-])ccc1NC(=O)Nc1ccc(OC(F)(F)F)cc1`, the growth inhibition is 72% (active) in test [1] and 84% (active) in test [4]. The inhibition in test [2] was 14%; in test [3] it was 3%. Further, the outcome in test [5], in test [6], in test [7] and in test [8] was inactive.

For `CC[C@H](C)CNC(=O)c1cncc(-c2cccc(CN(C)C3CCN(C)CC3)c2)c1`, the values for the growth inhibition in test [1] and in test [4] were 59% (active) and 101% (active), respectively. The values for the inhibition in test [2] and in test [3] were 9% and 1%, respectively. In addition, the outcome in test [5], in test [6], in test [7] and in test [8] was inactive.

Take `O=C(NCC1CCN(CCN2CCc3ccc4c(c3C2)OCO4)CC1)c1ccc(-c2ccc(C(F)(F)F)cc2)cc1`: the growth inhibition was 34% in test [1] and 93% (active) in test [4]. For the same compound, the inhibition in test [2] is 66% (active); in test [3], -5%. The outcome in test [5], in test [6], in test [7] and in test [8] was inactive.

Consider `CCCCCN1CCC(NS(=O)(=O)c2cccc(C(=O)Nc3ccc(Cl)cc3)c2)CC1`, for which the growth inhibition in test [1] is 29%; in test [4] it was 88% (active). The inhibition is 24% in test [2] and -3% in test [3]. Also, the outcome in test [5], in test [6], in test [7] and in test [8] was inactive.

With `CN(C)CCOc1ccc(-c2cc(-c3ccncc3)c(-c3ccc(Cl)c(O)c3)[nH]2)cc1`, the figures for the growth inhibition in test [1] and in test [4] were 100% (active) and 98% (active), respectively. Besides, the results for the inhibition in test [2] and in test [3] were 25% and -2%, respectively. Moreover, the outcome in test [5], in test [6], in test [7] and in test [8] was inactive.

On to `COc1ccc(-c2cnc3ccc(NCc4ccc(S(N)(=O)=O)cc4)nn23)cc1`, for which the growth inhibition is 99% (active) in test [1] and 96% (active) in test [4]. Also, the inhibition in test [2] is 19%; in test [3], -2%. In addition, the result in test [5], in test [6], in test [7] and in test [8] was inactive.

As to `COc1ccc2ncc(Cl)c(N3CCC(CCNCc4ccc5c(n4)NC(=O)CS5)CC3)c2c1`, the growth inhibition is 82% (active) in test [1] and 89% (active) in test [4]. The inhibition is 33% in test [2] and 0% in test [3]. Moreover, the outcome in test [5], in test [6], in test [7] and in test [8] was inactive.

`O=C(CNC1CCCCC1)Nc1cccc(C(=O)Nc2cccc(C(F)(F)F)c2)c1`: the growth inhibition in test [1] was 80% (active); in test [4], 93% (active). Further, the inhibition in test [2] was 17%; in test [3], -6%. The result in test [5], in test [6], in test [7] and in test [8] was inactive.

As for `Cc1nc(-c2cccc(C(=O)N(Cc3cncn3Cc3cccc(C(F)(F)F)c3)CC3CC3)c2)cs1`, the growth inhibition was 17% in test [1] and 97% (active) in test [4]. In addition, the results for the inhibition in test [2] and in test [3] were 7% and 4%, respectively. In addition, the result in test [5], in test [6], in test [7] and in test [8] was inactive.

Regarding `Cc1cc(C)c(S(=O)(=O)N2CCCCC(c3cccc(C(F)(F)F)c3)=N2)c(C)c1`, the growth inhibition in test [1] is 95% (active); in test [4], 94% (active). The results for the inhibition in test [2] and in test [3] were -1% and -2%, respectively. For the same compound, the result in test [5], in test [6], in test [7] and in test [8] was inactive.

For the compound `O=C(Nc1ccc(-c2nc3ccccc3[nH]2)cc1)c1ccc([N+](=O)[O-])s1`, the growth inhibition is 77% (active) in test [1] and 101% (active) in test [4]. In addition, the inhibition in test [2] is 83% (active); in test [3], -6%. Further, the result in test [5], in test [6], in test [7] and in test [8] was inactive.

Consider `Cc1cc(N[C@@H](Cc2ccccc2)C(=O)Nc2ccccc2)nc(NCCc2ccccn2)n1`, for which the results for the growth inhibition in test [1] and in test [4] were 50% (active) and 97% (active), respectively. Moreover, the inhibition in test [2] was -3%; in test [3] it was -1%. The result in test [5], in test [6], in test [7] and in test [8] was inactive.

`CCCCN(C(=O)c1ccccc1Cl)c1nnc(-c2ccccc2C)s1`: the results for the growth inhibition in test [1] and in test [4] were 86% (active) and 90% (active), respectively. Further, the inhibition in test [2] was 12%; in test [3] it was 0%. Further, the outcome in test [5], in test [6], in test [7] and in test [8] was inactive.

Turning to `O=c1cc(NCCCCNCc2cccc(Br)c2)[nH]c2ccccc12`, the growth inhibition in test [1] was 19%; in test [4], 98% (active). The inhibition in test [2] is -1%; in test [3], 0%. Further, the result in test [5], in test [6], in test [7] and in test [8] was inactive.

`CCCCCCCN(Cc1ccc(OC(C)(C)C(=O)OCC)cc1)C(=O)Nc1ccccc1OC(F)(F)F`: the growth inhibition in test [1] was 68% (active); in test [4], 95% (active). The inhibition in test [2] is -2%; in test [3], 3%. Further, the result in test [5], in test [6], in test [7] and in test [8] was inactive.

Consider `C=CCOC(=O)N1CCC(CNCc2cccc(-c3cccc(-c4nc5ccc(F)cc5[nH]4)c3)c2)C1` (stereo not given), for which the growth inhibition in test [1] is 49%; in test [4], 102% (active). Moreover, the inhibition is 20% in test [2] and 0% in test [3]. Moreover, the outcome in test [5], in test [6], in test [7] and in test [8] was inactive.

As for `O=C(NC(CCCN1CCC2(CC1)OCc1ccccc12)c1ccc(Cl)c(Cl)c1)c1cc(C(F)(F)F)cc(C(F)(F)F)c1` (stereo not given), the growth inhibition in test [1] is 99% (active); in test [4], 100% (active). For the same compound, the inhibition in test [2] is 55% (active); in test [3], 5%. Besides, the outcome in test [5], in test [6], in test [7] and in test [8] was inactive.

One may read the inhibition as the drop in the measured response relative to a control, in per cent.

The record behind these values is PubChem BioAssay.
